Assay results from PubChem BioAssay (NCATS).
Results filed as inconclusive are left out. The source made the active and inactive calls. Calls follow the shape of the dose curve; as a rule, active = well fitted inhibition curve with a large enough effect; inconclusive = small, poorly fitted or top-dose-only effect; inactive = no such curve, though single readings can be large or run the other way.

test: Primary qHTS for inhibitors of La Crosse Virus (LACV) - induced cell death in SH-SY5Y cells (AID 1508616); conditions: SH-SY5Y LACV cytopathicity rescue, ATP luminescence, 6 d; series mostly up to 4.29 µM;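 also: top concentration of the series differs between compounds; 0% = infected DMSO wells and 100% = uninfected DMSO wells; higher means more rescue of cells from virus-induced death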
Outline: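 Rescue of virus-induced death was read as ATPLite luminescence after 6 days at 37C, scaled between DMSO wells with LACV and without virus. Cells were SH-SY5Y, 6000/well, infected at 0.01 MOI after compound addition.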

Question: Which outcome does the source give for O=C1NC(c2ccccc2)(c2ccccc2)C(=O)N1COP(=O)(O)O here?
Answer: inactive

Question: With CCOC(=O)C(=O)c1csc(NC=O)n1 as the molecule, how does the outcome read?
Answer: inactive

Question: For CC1c2ccccc2CN1NC(=O)c1ccc(Cl)c(S(N)(=O)=O)c1 (configuration not stated), which outcome is on record?
Answer: inactive

Question: Which outcome does the source give for O=C(O)CNC(=O)CNC(=O)CNC(=O)CSC(=O)c1ccccc1 here?
Answer: inactive

Question: Which outcome does the source give for CC(=O)OCC(=O)[C@@]1(O)[C@H](OC(C)=O)C[C@H]2[C@@H]3CCC4=CC(=O)C=C[C@]4(C)[C@@]3(F)[C@@H](O)C[C@@]21C here?
Answer: inactive

Question: Which outcome does the source give for CC(C)C(=O)OCc1cccc(OC(=O)[C@@H]2N3C(=O)[C@@H](NC(=O)Cc4ccccc4)[C@H]3SC2(C)C)c1 here?
Answer: inactive

Question: For O=C(O)c1ccccc1Nc1cc(Cl)ccc1C(=O)O, which outcome is on record?
Answer: inactive

Question: Which outcome does the source give for CC(C)OP(=O)(CP(=O)(OC(C)C)OC(C)C)OC(C)C here?
Answer: inactive

Question: With O=C(O)c1[nH]n(-c2ccc(S(=O)(=O)O)cc2)c(=O)c1N=Nc1ccc(S(=O)(=O)O)cc1 as the molecule, how does the outcome read?
Answer: inactive

Question: Which outcome does the source give for C[N+]1(CC2COC(c3ccccc3)(c3ccccc3)O2)CCCCC1 (configuration not stated) here?
Answer: inactive

Question: For CC(C)NC(=O)c1ccc(C=O)cc1, which outcome is on record?
Answer: inactive

Question: Which outcome does the source give for CCOC(=O)N1CCC(n2c(=O)[nH]c3cc(Cl)ccc32)CC1 here?
Answer: inactive

Question: Which outcome does the source give for C=CC[N+]1([C@H]2C[C@H]3[C@@H]4CC[C@H]5C[C@H](OC(C)=O)[C@@H](N6CCCCC6)C[C@]5(C)[C@H]4CC[C@]3(C)[C@H]2OC(=O)CC)CCCCC1 here?
Answer: inactive

Question: Which outcome does the source give for O=C1NCCN1CCN1CCC(c2cn(-c3ccc(F)cc3)c3ccc(Cl)cc23)CC1 here?
Answer: inactive

Question: For CCCCN(CCCC)C(C(N)=O)c1ccc(OC)cc1 (configuration not stated), which outcome is on record?
Answer: inactive

Question: For CC1CN(c2cc3c(cc2F)c(=O)c(C(=O)O)cn3-c2ccc(F)cc2F)CCN1 (configuration not stated), which activity change is on record?
Answer: -2.85% [at 0.431 µM] (inactive)

Question: Which outcome does the source give for CC1(C)O[C@@H]2C[C@H]3[C@@H]4CCC5=CC(=O)C=C[C@]5(C)[C@@]4(F)[C@@H](O)C[C@]3(C)[C@]2(C(=O)CO)O1 here?
Answer: inactive

Question: For CCN(CC)C(=O)C1CN2CCc3cc(OC)c(OC)cc3C2CC1OC(C)=O (configuration not stated), which outcome is on record?
Answer: inactive

Question: Which outcome does the source give for C[C@@]12CCC[C@H]1[C@@H]1CC[C@H]3C[C@@H](O)CC[C@]3(C)[C@H]1CC2 here?
Answer: inactive

Question: With Cc1ncc(CO)c(CO)c1O as the molecule, how does the outcome read?
Answer: inactive

Question: For CN(C)CCN(Cc1ccsc1)c1ccccn1, which outcome is on record?
Answer: inactive

Question: With Cc1cccc(OCC(O)CNC(C)(C)C)c1C (configuration not stated) as the molecule, how does the outcome read?
Answer: inactive

Question: With C=C(C)C(=O)OCC(O)CO (configuration not stated) as the molecule, how does the outcome read?
Answer: inactive

Question: With CC(C)(C)NCC(O)COc1ccccc1OCC1CCCO1 (configuration not stated) as the molecule, how does the outcome read?
Answer: inactive

Question: For CC[N+](CC)(CC)CCOC(=O)C(C1CCCC1)C1CCCC1, which outcome is on record?
Answer: inactive

Question: Which outcome does the source give for CC(=O)c1cc2ccccc2s1 here?
Answer: inactive

Question: With CN1CCN(N)CC1 as the molecule, how does the outcome read?
Answer: inactive

Question: With CC1(C)OC(=O)Nc2ccc(Br)cc21 as the molecule, how does the outcome read?
Answer: inactive

Question: Which outcome does the source give for CC(=O)Nc1ccc(S(=O)(=O)Nc2cc(C)on2)cc1 here?
Answer: inactive

Question: With CO[C@@H]1[C@@H](O[C@@H]2O[C@H](C)[C@@H](O[C@H]3C[C@@](C)(O)[C@@H](O)[C@H](C)O3)[C@H](N(C)C)[C@H]2O)[C@@H](CC=O)C[C@@H](C)[C@@H](O[C@@H]2CC[C@H](N(C)C)[C@@H](C)O2)/C=C/C=C/C[C@@H](C)OC(=O)C[C@H]1OC(C)=O as the molecule, how does the outcome read?
Answer: inactive

Question: For CCC[C@H](N[C@@H](C)C(=O)N1[C@H](C(=O)O)C[C@@H]2CCCC[C@@H]21)C(=O)OCC, which outcome is on record?
Answer: inactive

Question: With CC(C)CCCC(C)NCCC(C)C (configuration not stated) as the molecule, how does the outcome read?
Answer: inactive

Question: Which outcome does the source give for Cc1cccc(C)c1NC(=O)c1cc(S(N)(=O)=O)c(Cl)cc1O here?
Answer: inactive

Question: With CN1N=C(C(N)=O)CCC1=O as the molecule, how does the outcome read?
Answer: inactive

Question: For CCNC(=O)NCCCOc1cccc(CN2CCCCC2)c1, which outcome is on record?
Answer: inactive

Question: With OC1(c2ccc(Cl)c(C(F)(F)F)c2)CCN(CCCC(c2ccc(F)cc2)c2ccc(F)cc2)CC1 as the molecule, how does the outcome read?
Answer: inactive

Question: Which outcome does the source give for COc1ccc(CCC(C)=O)cc1 here?
Answer: inactive
